The source made the active and inactive calls. How the source made its calls: active means hit-call score of the fitted dose curve at least 0.9, where 1 is the maximum; inactive means score below 0.9.

Read-out in the experiment: Alkaline Phosphatase, Placental (ALPP) gene, ALPP (gene 250)
The experiment is described as follows: LTEA_HepaRG_ALPP: Life Technologies and Expression Analysis (LTEA) Assay for Alkaline Phosphatase, Placental (ALPP) gene using HepaRG (AID 2283468).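 On AC50: ALPP transcript by TaqMan qRT-PCR normalized to ACTB GAPDH and POLR2A.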 The following applies: mRNA level, 48 h; actives raise or lower the signal. On the procedure:
LTEA_HepaRG is a cell based, multiplexed-readout assay that uses HepaRG, a human liver cell line, with measurements taken at 48 hours after chemical dosing on a 96-well plate.LTEA_HepaRG_ALPP is one of 102 assay component(s) measured in the LTEA HepaRG cell culture assay. It is a marker of Cell proliferation, survival, death.Data from the assay component LTEA_HepaRG_ALPP was analyzed into 1 endpoint. This assay endpoint, LTEA_HepaRG_ALPP, was analyzed with bidirectional fitting relative to DMSO as the negative control and baseline of activity. Using a type of inducible reporter, measures of mRNA induction for gain or loss-of-signal activity can be used to understand regulation of transcription factor activity. To generalize the intended target to other relatable targets, this assay endpoint is annotated to the phosphatase intended target family, where the subfamily is Cell proliferation, survival, death.
A total of 1060 chemcials from the ToxCast library were tested in eight-point concentration-response experiments. Cell culture and cytotoxicity assays were conducted at Thermo Fisher Scientific's Custom Services facility (Madison, WI). A single lot of human HepaRG cells (Thermo Fisher Scientific, Frederick, MD) was used for the cell culture experiments. 96-well format collagen type I coated plates of human HepaRG cells were prepared using established methods. Briefly, cryopreserved HepaRG cells were thawed, plated at a density of approximately 100,000 cells/well in HepaRG Thaw, Plate, and General Purpose media (HPRG770, Thermo Fisher Scientific), and incubated for 48 hours. 0.5% DMSO was selected as vehicle control to balance the requisite need of DMSO in HepaRG cultures to maintain differentiation (for example, baseline metabolism, proportions of hepatocytes vs. cholangiocytes), while enabling further hepatic receptor pathway activation (for example, PXR and CAR) in response to chemical exposure. 48 hours after plating, the culture medium was replaced with HepaRG Serum-Free Incudtion Media. Cells were exposed to each test chemical in duplicate and maintained in CO2 incubators for another 48 hours. Chemical plates were thawed to room temperature and 200x concentrations of treatment groups were prepared. 8-point conentration-reponse curves were made with the highest exposure at 100 uM, followed by half-log dilutions, all in 0.5% DMSO. Each test plate contained variouse controls, induction positive controls (1mM phenobarbital), cytotoxicity positive controls ([…] aflatoxin B1), vehicle controls (0.5% DMSO), and total lysis controls (0.5% DMSO). Cell morphology images were taken using an Essen IncuCyte FLR automated microscope, with six 96-well plates imaged in about 24 minutes. Images were captured and exported and JPEG files. Spent culture media was transfered to black-well plates for the LDH assay, and remaining media was sorted at -80 C for later use. Cells were treated with RLT buffer and frozen until shipped for gene expression analysis. Total RNA was isolated from the cell suspension in 75 uL of Buffer RLT (Qiagen, Germantown, MD 20874) by Quintiles/Expression Analysis (Durham, NC) using a custom isolation procedure. Total RNA from each plate well was transferred to a preamplification plate. Fluidigm's 96.96 Dynamic ArrayTM (Fluidigm, Amsterdam, the Netherlands) technology was used for gene expression analyses by quantitative reverse transcription polymerase chain reaction (qRT-PCR, performed by Quintiles/Expression Analysis, Durham, NC)89. Standard TaqManTM Assays (Applied Biosystems/ThermoFisher Scientific, Foster City, CA) were used to assess the expression of 93 genes selected based on their selectivity and sensitivity to important hepatic receptors known to be modulated by environmental chemicals; importance in human hepatocyte functionality; and hepatotoxicity. […]
For `CC[C@H](c1ccc(O)cc1)[C@@H](CC)c1ccc(O)cc1`, the half-maximal activity concentration (AC50) is 83.6 µM (active).

Take `Cc1oc(-c2ccccc2)nc1CCOc1ccc(C[C@H](Nc2ccccc2C(=O)c2ccccc2)C(=O)O)cc1`: the AC50 was 26.1 µM (active).

Turning to `CCc1ccc(CCOc2ccc(CC3SC(=O)NC3=O)cc2)nc1` (stereo not given), the AC50 is 38.2 µM (active).

For the compound `CCOC(=O)CC(O)(CC(=O)OCC)C(=O)OCC`, the compound was called inactive.

Take `COCC(C)O` (stereo not given): the result was inactive.

Consider `COCC(C)OCC(C)O` (stereo not given), for which the result was inactive.

As for `OC1CCC(C2CCCCC2)CC1` (stereo not given), the outcome was inactive.

As for `C#C[C@]1(O)CC[C@H]2[C@@H]3CCC4=CC(=O)CC[C@@H]4[C@H]3CC[C@@]21C`, the half-maximal activity concentration (AC50) was 10.1 µM (active).

Turning to `CCc1nn(C2CCCCC2)c2cc(C3(C#N)CCC(C(=O)O)CC3)ccc12` (stereo not given), the AC50 is 50 µM (active).

For the compound `CCC(C)(C)C1CCC(O)CC1` (stereo not given), the call was inactive.

`O=[N+]([O-])c1ccc(O)cc1`: the result was inactive.

On to `O=C(OCCOCCOC(=O)c1ccccc1)c1ccccc1`, for which the call was inactive.

On to `Nc1cccc2c(N)cccc12`, for which the compound was classed as inactive.

`CC(O)CO` (stereo not given): the outcome was inactive.

In the case of `CC(C)(C)c1cccc(C(C)(C)C)c1O`, the compound was called inactive.

Take `CC(C)CCCCCCOC(=O)CCCCC(=O)OCCCCCCC(C)C`: the call was inactive.

In the case of `CCCCCCCC(=O)O`, the result was inactive.

On to `OCCC(F)(F)C(F)(F)C(F)(F)C(F)(F)C(F)(F)C(F)(F)F`, for which the call was inactive.

On to `CC(C)(C)c1ccc(O)c(C(C)(C)C)c1`, for which the outcome was inactive.

Take `CC1=C(/C=C/C(C)=C/C=C/C(C)=C/C(=O)O)C(C)(C)CCC1`: the call was inactive.

In the case of `CCCCOCCO`, the compound was classed as inactive.

Turning to `CC(C)(C)CC(C)(C)c1ccc(O)c(-n2nc3ccccc3n2)c1`, the outcome was inactive.

For `CCCCCCC(=O)O`, the result was inactive.

As to `CC#C[C@]1(O)CC[C@H]2[C@@H]3CCC4=CC(=O)CCC4=C3[C@@H](c3ccc(N(C)C)cc3)C[C@@]21C`, the half-maximal activity concentration (AC50) was 15.7 µM (active).

As for `CC[C@H](C)[C@@H](C(=O)O)n1sc2ccccc2c1=O`, the compound was classed as inactive.

For `CCCCC(CC)COC(=O)CCCCC(=O)OCc1ccccc1` (stereo not given), the compound was called inactive.

In the case of `CCCCC(CC)COC(=O)CCCCC(=O)OCC(CC)CCCC` (stereo not given), the outcome was inactive.

Regarding `OCCC(F)(F)C(F)(F)C(F)(F)C(F)(F)C(F)(F)C(F)(F)C(F)(F)C(F)(F)F`, the compound was called inactive.

As to `ClC1=C(Cl)C(Cl)(Cl)C(Cl)=C1Cl`, the outcome was inactive.

`N#C[C@@H]1CC(F)(F)CN1C(=O)CNC1CC2CCC(C1)N2c1ncccn1` (stereo not given in full): the compound was classed as inactive.

Regarding `CN(C)C=O`, the result was inactive.

Turning to `CCN(CC)CCNc1ccc(CNC=O)c2sc3ccc(OC)cc3c(=O)c12`, the result was inactive.

In the case of `COc1ccc([N+](=O)[O-])cc1N`, the outcome was inactive.

Consider `Oc1cccc(O)c1`, for which the compound was called inactive.

Turning to `CCC(=C(c1ccc(O)cc1)c1ccc(OCCN(C)C)cc1)c1ccccc1`, the compound was classed as inactive.

On to `NC(=O)N1C(=O)C(C(=O)c2cc(Cl)cs2)c2cc(F)c(Cl)cc21` (stereo not given), for which the AC50 was 50 µM (active).

`CCCOC(=O)c1ccc(O)cc1`: the compound was classed as inactive.

Turning to `CN1CCC[C@H]1c1cccnc1`, the compound was classed as inactive.

Take `CN1CCN(c2ccccc2/C=C2\SCCN(c3ccc(Cl)c(Cl)c3)C2=O)CC1`: the concentration at half-maximal activity (AC50) is 15.8 µM (active).

As to `NC(=O)N(O)[C@@H]1C=C[C@H](Oc2cccc(Oc3ccc(F)cc3)c2)C1`, the half-maximal activity concentration (AC50) is 3.76 µM (active).

For orientation: AC50 means the concentration giving half of the maximal activity seen.

These data come from PubChem BioAssay (EPA / NIEHS).
